Source: PubChem BioAssay (NCATS)
Inconclusive results are not listed. A number with no mark means an inactive call. Calls follow the shape of the dose curve; as a rule, active = well fitted inhibition curve with a large enough effect; inconclusive = small, poorly fitted or top-dose-only effect; inactive = flat fitted curve, though single readings scatter. Bridge positions count the residues as written; N and C are the ends. Square brackets hold non-standard residues; d marks the D form. Peptide text beside a SMILES is read from it. * marks the point of attachment. ξ: configuration not given here. Octanoyl(6-Me) = CCC(C)CCCCC(=O)*; ξThr(3R) = C[C@@H](O)C(N)C(=O)O; dDab = NCC[C@@H](N)C(=O)O; Dab = NCC[C@H](N)C(=O)O

These molecules were tested against Luciferin 4-monooxygenase (Photinus pyralis) (UniProt P08659) (assay: Biochemical firefly luciferase enzyme assay for NPC (AID 624030;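 also: purified P. pyralis luciferase at 10 nM with luciferin and ATP substrate; 0% = DMSO and -100% = full luciferase inhibition by PTC124 control; nearly all actives have a fitted effect of over 70% in size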)). Settings: purified P. pyralis luciferase, luminescence, 5 min; series mostly up to 58.6 µM; activity change, negative = inhibition: at the top concentration.
Luciferin 4-monooxygenase (Photinus pyralis), sequence (P08659 whole entry, looked up): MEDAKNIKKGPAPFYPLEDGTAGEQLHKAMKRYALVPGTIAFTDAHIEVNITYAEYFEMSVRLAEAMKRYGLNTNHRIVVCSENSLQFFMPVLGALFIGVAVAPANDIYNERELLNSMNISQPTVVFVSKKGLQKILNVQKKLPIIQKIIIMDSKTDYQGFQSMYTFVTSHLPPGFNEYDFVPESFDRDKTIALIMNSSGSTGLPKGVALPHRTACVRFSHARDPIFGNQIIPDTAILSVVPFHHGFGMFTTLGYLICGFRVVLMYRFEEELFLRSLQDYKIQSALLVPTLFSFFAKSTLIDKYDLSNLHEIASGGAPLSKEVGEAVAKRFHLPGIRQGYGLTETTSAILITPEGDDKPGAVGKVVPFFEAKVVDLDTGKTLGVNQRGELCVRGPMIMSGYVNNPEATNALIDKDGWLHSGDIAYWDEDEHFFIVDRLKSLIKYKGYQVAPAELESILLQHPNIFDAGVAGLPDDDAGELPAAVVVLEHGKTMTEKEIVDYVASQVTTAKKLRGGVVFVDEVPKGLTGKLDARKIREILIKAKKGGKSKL
Summary of the method: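 Direct inhibition of firefly luciferase enzyme (10 nM final, 50 mM Tris Acetate) assessed by luminescence within 5 minutes. Percent activity scaled between DMSO and PTC124 positive control, with concentration-effect curves classified by fit quality and response.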
In the case of `COC(=O)C1=C(C)NC(C)=C(C(=O)O[C@H]2CCN(Cc3ccccc3)C2)C1c1cccc([N+](=O)[O-])c1` (stereo partly specified), the “activity change, negative = inhibition” value is reported as -0.631%. `C/C(=C(\CCO)SSCC1CCCO1)N(C=O)Cc1cnc(C)nc1N` (stereo unspecified) was tested, and the “activity change, negative = inhibition” value was 2.26%. `CCC[C@]1(CCc2ccccc2)CC(O)=C([C@H](CC)c2cccc(NS(=O)(=O)c3ccc(C(F)(F)F)cn3)c2)C(=O)O1` was tested, and the “activity change, negative = inhibition” value was -12.4%. In the case of `O=C(O)/C=C(/CC(=O)O)C(=O)O`, the “activity change, negative = inhibition” value is reported as -5.89%. With `C(=C1NCCN1)c1cccc2ccccc12` the “activity change, negative = inhibition” value was 0.0122%. For `CC1CC2C3CCC4=CC(=O)C=CC4(C)[C@@]3(F)C(O)CC2(C)[C@@]1(O)C(=O)CCl` (stereo partly specified), the “activity change, negative = inhibition” value was -4.98%. With `CC(=O)C1(O)CCC2C3CC(C)C4=CC(=O)CCC4(C)C3CCC21C` (stereo unspecified) the “activity change, negative = inhibition” value was -1.35%. With `CC(=O)SC1CC2=CC(=O)CCC2(C)C2CCC3(C)C(CCC34CCC(=O)O4)C12` (stereo unspecified) the “activity change, negative = inhibition” value was -6.55%. With `CCC(C)CCCCC(=O)N[C@@H](CCN)C(=O)N[C@H](C(=O)N[C@@H](CCN)C(=O)N[C@H]1CCNC(=O)C([C@@H](C)O)NC(=O)[C@@H](CCN)NC(=O)[C@H](CCN)NC(=O)[C@H](CC(C)C)NC(=O)[C@@H](CC(C)C)NC(=O)[C@H](CCN)NC1=O)[C@@H](C)O` (stereo partly drawn) ({Octanoyl(6-Me)}-[Dab]T[Dab][Dab][Dab][dL]L[Dab][dDab][ξThr(3R)]; lactam 4-C) the “activity change, negative = inhibition” value was 11.7%. `CC(=O)OCC(=O)C1(O)CCC2C3CCC4=CC(=O)CCC4(C)C3C(O)CC21C` (stereo unspecified) was tested, and the “activity change, negative = inhibition” value was -5.54%. With `Cc1c(C)c2c(c(C)c1OC(=O)CCC(=O)OCCO)CC[C@](C)(CCC[C@H](C)CCC[C@H](C)CCCC(C)C)O2` the “activity change, negative = inhibition” value was 4.26%.
